The record followed here is PubChem BioAssay (NCI).

This is part of a sample that, as a whole, favours compounds with a hit. Of some 83,000 tested, about 20% had one in any assay.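 Plates (96-well) were seeded with cells, treated with compound at one concentration, and incubated for 48 hours before percent growth was determined.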 Values without a mark were called inactive. Activity calls are given as the source filed them.

The assay concerns SK-OV-3 ovarian. The assay can be described thus: NCI-60 one-dose screen, 48 h (100 = growth as untreated, 0 = no growth, -100 = all killed). Particulars: 10 µM unless noted. Here is the method:
Growth inhibition of the SK-OV-3 human tumor cell line is measured as a screen for anti-cancer activity. Cells are grown in 96 well plates and exposed to the test compound for 48 hours. Compounds are tested at a single concentration, which is 10^-5 M for most compounds. The reported endpoint is percent growth (GI% or GIPRCNT), where numbers from 0 - 100% represent growth inhibition, and numbers from -100% - 0 represent cell death. For example, a value of 40 represents 60% growth inhibition. A value of 0 means no net growth occurred over the course of the experiment. A value of -40 indicates 40% of cells at the beginning of the experiment died by the end of the experiment. A value of -100 means all cells are dead at the end of the experiment.
NCI-60 Human Tumor Cell Lines Screen was performed using the standard one-dose NCI protocol, which is described in more detail at https://dtp.cancer.gov/discovery_development/nci-60/default.htm.
Compounds with GIPRCNT values below 10 were considered active. Activity score was based on GIPRCNT using the following formula: […]
Score is 0 for GIPRCNT values of 100 or above, 50 for GIPRCNT values of 0, and 100 for GIPRCNT values of -100.
Take `COc1ccc2nc3cc(Cl)ccc3c(NCCCCCN3CCCCC3)c2c1`: the growth is -15.2% (active).
Consider `COc1cc([C@@H]2c3cc4c(cc3[C@H](OC3OC5COC(c6ccccc6)OC5C(O)C3O)[C@H]3COC(=O)[C@H]23)OCO4)cc(OC)c1OC` (stereo not given in full), for which the growth was 83.1%.
In the case of `COc1c(C)c2c(c(O)c1C/C=C(\C)CCC(=O)O)C(=O)OC2`, the growth was 45.2%.
On to `Cc1ccc(N2C(=O)C=CC2=O)cc1`, for which the growth was 121%.
Take `CN(C)c1ccc(/C=C/c2nccc3ccccc23)cc1`: the growth is 99.2%.
As for `CCCc1cc(=O)oc2c3c(c4c(c12)OC(C)(C)CC4)OC(C)[C@H](C)[C@@H]3O` (stereo not given in full), the growth was 95.3%.
Regarding `CC(C)c1ccc(Nc2n[nH]c(=S)s2)cc1`, the growth is 106%.
The same measure for `Nc1cccc2cccc([N+](=O)[O-])c12`: 103%; for `Oc1ccc(Nc2ccc3ccccc3c2)cc1`: 89.3%.
The same measure for `Oc1ccccc1N=Cc1ccccc1`: 104%.
As for `Cc1cc(C)c(C#N)c(Sc2nc(C)c([N+](=O)[O-])c(C)c2C#N)n1`, the growth was 81.3%.
The same measure for `Clc1ccc(Cc2nc3ccccc3s2)cc1`: 128%; for `O=C(c1ccccc1)C(Br)C(Br)c1ccccc1` (stereo not given): 115%; for `CC1(C)OCC(COC(c2ccccc2)(c2ccccc2)c2ccccc2)O1` (stereo not given): 112%.
In the case of `O=[N+]([O-])c1cc(-c2ccccc2)c(O)c([N+](=O)[O-])c1`, the growth is 83%.
As to `COc1ccc(/C=C2/C(=O)ON=C2C)cc1`, the growth is 100%.
The same measure for `O=C(Cc1nc2cc(Cl)c(Cl)cc2nc1CC(=O)c1ccccc1)c1ccccc1`: 77.4%.
`CCOc1ccc(C(CN2CCOCC2)C(C)=O)cc1OC` (stereo not given): the growth is 99.4%.
Turning to `CCOc1cc(F)c([N+](=O)[O-])cc1[N+](=O)[O-]`, the growth is 99.3%.
The same measure for `O=C(c1ccccc1)c1ccc(O)c2ncccc12`: 49.8%; for `Cc1nc(Sc2nc3ccc([N+](=O)[O-])cc3s2)sc1C`: 39.4%; for `CCCCCC[C@@H](O)C/C=C\CCCCCCCC(=O)OCCOC`: 114%.
As for `CC1(O)CCCCCC1`, the growth was 93.9%.
Consider `N#CCc1cccc2ccccc12`, for which the growth is 113%.
As for `CCCCCCCCCCCC[N+]1(CCCCCCCCCCCC)CCCC(C)C1` (stereo not given), the growth is -96.2% (active).
`CCCCCCCCCCCC[S+](C)CC(=O)[O-]` (stereo not given): the growth is 41.3%.
Take `CCCCCCCCCCCCSC(=N)N`: the growth is 79%.
The same measure for `O=C(CCl)N(c1ccccc1)c1ccccc1`: 114%; for `CC(C)=CCCC(C)C1=C(O)C(=O)C(C)=CC1=O` (stereo not given): 97.8%; for `O/N=C1\c2ccccc2-c2ccc(F)cc21`: 97.3%.
In the case of `COc1cc(/C=C/c2ccnc3ccccc23)cc(OC)c1OC`, the growth was 30.1%.
Turning to `Cc1ccc(Nc2ccc(O)c3c2C(=O)c2c(O)ccc(Nc4ccc(C)cc4)c2C3=O)cc1`, the growth is 108%.
In the case of `CCNc1nnnn1CC`, the growth was 109%.
Consider `COc1cc(/C=C2\SC(=S)N(/C=C/c3nc4ccccc4[nH]c3=O)C2=O)cc(OC)c1OC`, for which the growth was 76.3%.
Take `COc1cc(OC)c(/C=C/c2c3ccccc3cc[n+]2C)c(OC)c1`: the growth was 35%.
With `COC(=O)c1ccc(=O)c2nc3/c(=C/O)c(O)cc(=O)c3[nH]c12`, the growth was 52%.
As for `O=C(c1ccccc1)C(O)C(Br)(CBr)c1ccccc1` (stereo not given), the growth was 114%.
In the case of `O=C(Nc1ccc(Cl)c(Cl)c1)OCc1ccco1`, the growth is 83.3%.
`OC(CSc1ccccc1)CN1CCN(c2ccc(Cl)cc2)CC1` (stereo not given): the growth is 110%.
The figure for `O=C1CSC(=S)N1Cc1cccnc1` is 106%.
